Laboratory results published in PubChem BioAssay (NCI).
Compounds without any hit were thinned out: in the full panel of roughly 83,000, 20% have a hit.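 Growth was measured after 48 h exposure to one concentration of compound in 96-well plates. Values under 10 count as active.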 Calls of active or inactive are those of the source.

The molecules below were run on HCC-2998 colon (assay: NCI-60 one-dose screen, 48 h (100 = growth as untreated, 0 = no growth, -100 = all killed)). Conditions: 10 µM unless noted.
Method: Growth inhibition of the HCC-2998 human tumor cell line is measured as a screen for anti-cancer activity. Cells are grown in 96 well plates and exposed to the test compound for 48 hours. Compounds are tested at a single concentration, which is 10^-5 M for most compounds. The reported endpoint is percent growth (GI% or GIPRCNT), where numbers from 0 - 100% represent growth inhibition, and numbers from -100% - 0 represent cell death. For example, a value of 40 represents 60% growth inhibition. A value of 0 means no net growth occurred over the course of the experiment. A value of -40 indicates 40% of cells at the beginning of the experiment died by the end of the experiment. A value of -100 means all cells are dead at the end of the experiment.
NCI-60 Human Tumor Cell Lines Screen was performed using the standard one-dose NCI protocol, which is described in more detail at https://dtp.cancer.gov/discovery_development/nci-60/default.htm.
Compounds with GIPRCNT values below 10 were considered active. Activity score was based on GIPRCNT using the following formula: […]
Score is 0 for GIPRCNT values of 100 or above, 50 for GIPRCNT values of 0, and 100 for GIPRCNT values of -100.
With N#Cc1c(Nc2cccc(Cl)c2)sc(C(=O)c2cc3cc(Cl)ccc3o2)c1N the growth was 105% (inactive).
CCOC(=O)c1cn2ncnc(Oc3ccc(NC(=O)NCCN4CCOCC4)c(Cl)c3)c2c1C was tested, and the growth was 110% (inactive).
For CCCCn1c(=O)c(-c2cc(-c3ccc(Cl)cc3)nc(-c3ccc(Cl)cc3)c2)cc2cc(C)ccc21, the growth was 105% (inactive).
With CNCCCC12CCC(c3ccccc31)c1ccccc12 the growth was 50.5% (inactive).
With CCOC(=O)Nc1ccc(-c2nc(-c3cccc(OC)c3)c(-c3ccnc(Br)c3)[nH]2)cc1 the growth was 40.9% (inactive).
In the case of O=C(Cc1ccc2c(c1)OCCO2)Nc1nc2ccc(F)cc2s1, the growth was 122% (inactive).
With COc1ccc(C(=O)C[C@]2(O)C(=O)Nc3c(Cl)ccc(Cl)c32)cc1 the growth was 23.1% (inactive).
For O=c1c2cc(C(F)(F)F)ccc2sc2c(NCCCNCCO)nc3ccccc3c12, the growth was -89.8% (active).
For Cc1nc(S(=O)(=O)c2ccccc2)c(S(=O)(=O)Cc2ccc([N+](=O)[O-])cc2)o1, the growth was 97.7% (inactive).
In the case of COc1ccc(CN2c3ccccc3CCc3ccccc32)cc1F, the growth was 30.7% (inactive).
With CCOC(=O)C1=C(N)Oc2c(sc3c(C)cccc23)C1c1ccc(OC)cc1 (stereo not given) the growth was 74.4% (inactive).
In the case of COc1ccc(-c2cnc3ccccc3n2)cc1, the growth was 95.4% (inactive).
Cc1nn(-c2ccccc2)c(-n2ccnc2)c1/C=N/Nc1nc(-c2ccc(F)cc2)cs1 was tested, and the growth was 104% (inactive).
With COc1cc(C(=O)/C=C/c2ccc(OCCCCCC[P+](c3ccccc3)(c3ccccc3)c3ccccc3)cc2)cc(OC)c1OC the growth was -20.3% (active).
For COc1cc2cc(Oc3ccc(NC(=O)Nc4ccc(Cl)c(Cl)c4)cc3)c(C)nc2cc1OCCN1CCOCC1, the growth was 116% (inactive).
In the case of N/C(=N\c1nc2ccccc2s1)NC(=O)Nc1cccc2ccccc12, the growth was 38.9% (inactive).
Nc1nc2ccccc2c2c(=O)c3cc(F)ccc3sc12 was tested, and the growth was 96.6% (inactive).
In the case of CCOC(=O)CCN(C(=O)Nc1ccccc1)C1CCCCC1, the growth was 74.8% (inactive).
In the case of COc1ccc(S(=O)(=O)n2cc(C3OC(c4cc(OC)c(OC)c(OC)c4)=NN3C(C)=O)c3ccccc32)cc1OC (stereo not given), the growth was 105% (inactive).
NC(=O)Nc1ccc2ncnc(Nc3ccc(Cl)cc3)c2c1 was tested, and the growth was 97.9% (inactive).
For Cc1onc2c(-c3ccccc3)n[nH]c(=O)c12, the growth was 94.8% (inactive).
With CCN1C(=O)N(CC)C2Nn3c(s/c(=C4\C(=O)N(CCC(C)C)c5ccccc54)c3=O)=NC21 (stereo not given) the growth was 99.8% (inactive).
In the case of COc1cccc(Cc2cc(-c3ccccc3)nn(CC(=O)c3ccccc3)c2=O)c1, the growth was 84.7% (inactive).
For CCCCNC(=O)Oc1ccc(/C(=C(\C)c2ccc(Cl)cc2)c2ccc(OCCN3CCCCC3)cc2)cc1, the growth was 87.8% (inactive).
With Cc1ccc(-c2nc(N3CCN(C(=O)c4ccc(OC(F)(F)F)cc4)CC3)c3ccccc3n2)cc1 the growth was 97.1% (inactive).
CN1CCN(Cc2ccc(NC(=O)c3ccc(C(C)(C)C)c(C#Cc4cnc5cccnn45)c3)cc2C(F)(F)F)CC1 was tested, and the growth was -81.6% (active).
For c1ccc(CO[C@H]2CO[C@H]3[C@@H]2OC[C@@H]3Oc2ccc(Nc3ncnc4ccsc34)cc2)cc1, the growth was 104% (inactive).
c1ccc2c(-c3nc(-c4c[nH]c5ccncc45)cs3)c[nH]c2c1 was tested, and the growth was -34.4% (active).
For c1ccc(OCc2nnc(-c3ccc(Oc4ccccc4)cc3)o2)cc1, the growth was 114% (inactive).
With C(=N/Nc1ncnc2nc[nH]c12)/c1ccccn1 the growth was 28.2% (inactive).
O=c1c2cc(F)ccc2sc2c(N3CCNCC3)nc3ccccc3c12 was tested, and the growth was -92.1% (active).
With COc1ccc2c(c1)c(-c1nn3cc(-c4cccs4)nc3s1)cn2C the growth was 98.9% (inactive).
Cc1nc(NC(=O)COc2ccc(/C=C3\Cc4ccc(Cl)cc4C3=O)cc2)sc1C was tested, and the growth was 90.9% (inactive).
With CSc1ccc2c(c1)c(CCN)c(C)n2Cc1ccc(Cl)c(Cl)c1 the growth was -88.4% (active).
O=C(Nc1c2ccccc2nc2ccccc12)c1ccccc1CN1C(=O)c2ccccc2C1=O was tested, and the growth was 41.4% (inactive).
For Cc1nc2ccccc2c(/C=C/c2ccc(Cl)cc2)c1C(=O)/C=C/c1cccs1, the growth was 73.5% (inactive).
COc1ccc(/C=N/Nc2cc(=O)[nH]c3ccc(C)cc23)cc1 was tested, and the growth was 99.2% (inactive).
With COc1ccc(/C=C/c2c(C(=O)/C=C/c3ccc(C(F)(F)F)cc3)c(C)nc3ccccc23)cc1 the growth was -77% (active).
For Cc1cccc2c(=O)c3c(sc12)c(NCc1ccccc1)nc1ccccc13, the growth was 90.3% (inactive).
For O=C(Cc1ccc(F)c(Cl)c1)Nc1cc(C2(C(F)(F)F)CC2)nn1Cc1ccccc1, the growth was 104% (inactive).
